Experimental data published in the supplement of paper PMC13392028.
In all, about 4,100 sequences were measured (“RBNS R-value (6-mer enrichment in protein-bound RNA vs input library)”: median about 0.96, highest 2% from about 2.4 on). Only a selection was taken, and the highest values are over-represented in it overall.

Tested on: PyIESI-1 RRM domain (Plasmodium yoelii PY17X_0911200 aa 795-956, GST fusion)
Assay: RBNS R-value (6-mer enrichment in protein-bound RNA vs input library) (ratio); higher = stronger binding preference; the methods of the paper give 50 / 100 / 500 nM protein instead
Protocol: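 RNA Bind-n-Seq: recombinant GST-tagged IESI-1 RRM domain was incubated at room temperature with a random 40-nt in vitro transcribed RNA library at 250, 500 or 1000 nM protein. Bound RNA was pulled down on glutathione beads and sequenced. R-value is the enrichment of each 6-mer in the bound RNA relative to the input library. Each 6-mer sits inside the random 40-mer context, not as an isolated oligo. Values are replicate 1 only.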

Row | Sequence | RBNS R-value (protein concentration: 250 nM) | RBNS R-value (protein concentration: 500 nM) | RBNS R-value (protein concentration: 1000 nM)
1 | GCUACU | 0.838 | 0.861 | 0.829
2 | AAUUAG | 0.641 | 0.657 | 0.639
3 | CGUGAG | 0.911 | 0.913 | 0.868
4 | ACAUUG | 1.19 | 1.17 | 1.2
5 | GAUAUU | 1.57 | 1.65 | 1.77
6 | UGAUGA | 9.09 | 7.87 | 7.73
7 | UUUGAU | 6.28 | 5.82 | 6.05
8 | UGAUCU | 2.74 | 2.75 | 2.93
9 | CCGAUA | 1.32 | 1.36 | 1.43
10 | CAAGGA | 1 | 0.973 | 0.963
11 | CAGUGA | 1.6 | 1.58 | 1.62
12 | CCGGUC | 0.872 | 0.923 | 0.916
13 | ACGAUG | 2.5 | 2.46 | 2.59
14 | AUCCCU | 0.892 | 0.921 | 0.934
15 | AUAUGA | 1.78 | 1.74 | 1.84
16 | CAUGAA | 0.887 | 0.913 | 0.901
17 | GAUUUA | 2.58 | 2.52 | 2.7
18 | AUGAUU | 7.34 | 6.63 | 6.94
19 | CUGAUA | 3.66 | 3.59 | 3.88
20 | AGGAUU | 1.06 | 1.04 | 0.995
21 | UUAUGC | 0.736 | 0.778 | 0.779
22 | GAUGAG | 3.25 | 3.07 | 3.06
23 | GCGAUG | 2.65 | 2.56 | 2.65
24 | GUGGCC | 0.987 | 0.981 | 0.976
25 | GAACCU | 1.11 | 1.1 | 1.07

Row | Sequence | RBNS R-value (protein concentration: 250 nM) | RBNS R-value (protein concentration: 500 nM) | RBNS R-value (protein concentration: 1000 nM)
26 | AGAUAA | 0.936 | 1 | 1.02
27 | AGAUCU | 0.946 | 0.924 | 0.93
28 | GCUGAU | 3.92 | 3.7 | 3.79
29 | CAGCGU | 0.779 | 0.809 | 0.78
30 | CCGGCG | 1.06 | 1.09 | 1.08
31 | CAGAUG | 1.85 | 1.83 | 1.93
32 | AAAGCA | 0.883 | 0.885 | 0.861
33 | CAUUAG | 0.57 | 0.593 | 0.579
34 | CUAAGC | 0.741 | 0.738 | 0.733
35 | UGAUGU | 7 | 6.29 | 6.39
36 | UAUCAG | 0.589 | 0.619 | 0.59
37 | UUUUGA | 2.87 | 2.69 | 2.76
38 | GAUUGC | 3.17 | 2.85 | 2.87
39 | GAUUGA | 3.24 | 3.03 | 3.05
40 | CGUGAA | 0.949 | 0.925 | 0.895
41 | GGGCAC | 1.06 | 1.04 | 1.06
42 | AAAUGC | 0.942 | 0.952 | 0.985
43 | UCCUCG | 0.965 | 0.991 | 0.988
44 | AAUGAG | 1.03 | 1.07 | 1.04
45 | UCGUGG | 0.808 | 0.811 | 0.782
46 | AGAUGC | 1.47 | 1.52 | 1.65
47 | CGAUUC | 2.08 | 2.12 | 2.24
48 | CUUAGA | 0.933 | 0.948 | 0.93
49 | GUGAUU | 4.55 | 4.24 | 4.44
50 | CGUUUG | 1.1 | 1.09 | 1.08

Row | Sequence | RBNS R-value (protein concentration: 250 nM) | RBNS R-value (protein concentration: 500 nM) | RBNS R-value (protein concentration: 1000 nM)
51 | UAUGCG | 0.859 | 0.856 | 0.873
52 | CAUUGC | 1.1 | 1.11 | 1.11
53 | AAUUUU | 1.02 | 1.02 | 1.06
54 | UCUGUU | 0.847 | 0.911 | 0.878
55 | UACUUC | 0.69 | 0.719 | 0.702
56 | CAUUAA | 0.41 | 0.435 | 0.403
57 | AAUGCU | 0.903 | 0.932 | 0.944
58 | ACGCUG | 1.14 | 1.13 | 1.13
59 | UAGUGG | 0.775 | 0.827 | 0.76
60 | GUCUGG | 0.813 | 0.839 | 0.796
61 | AGCCUU | 0.931 | 0.961 | 0.982
62 | GUAAAA | 0.762 | 0.753 | 0.701
63 | UCUCAA | 0.805 | 0.835 | 0.84
64 | AUUAAC | 0.87 | 0.859 | 0.881
65 | GGGCUU | 1.01 | 1.02 | 1.01
66 | UGGAUC | 0.876 | 0.876 | 0.852
67 | UGUGAU | 3.77 | 3.62 | 3.78
68 | AUUGAG | 1.23 | 1.24 | 1.21
69 | GAUAUA | 1.32 | 1.36 | 1.53
70 | CUUGAA | 1.18 | 1.17 | 1.15
71 | AGAUCA | 0.82 | 0.812 | 0.814
72 | AUUUAC | 0.935 | 0.952 | 0.963
73 | GAUUGU | 1.51 | 1.5 | 1.51
74 | AUUCGG | 1.21 | 1.23 | 1.22
75 | AUUUGG | 1.56 | 1.52 | 1.53

Row | Sequence | RBNS R-value (protein concentration: 250 nM) | RBNS R-value (protein concentration: 500 nM) | RBNS R-value (protein concentration: 1000 nM)
76 | UUGAGU | 1.03 | 1.07 | 1.03
77 | GUACUA | 0.638 | 0.638 | 0.595
78 | CCGAUG | 2.44 | 2.4 | 2.5
79 | CCAUUU | 0.871 | 0.913 | 0.936
80 | UAUGGC | 1.41 | 1.37 | 1.34
81 | UAAUGA | 1.69 | 1.65 | 1.71
82 | GUCAAU | 0.655 | 0.685 | 0.671
83 | UGAUGC | 6.04 | 5.5 | 5.71
84 | AAUUUG | 1.6 | 1.54 | 1.6
85 | AGGAUA | 0.874 | 0.876 | 0.848
86 | UCGAAU | 0.871 | 0.871 | 0.846
87 | AACUUC | 0.893 | 0.92 | 0.901
88 | UGAUAG | 4.53 | 4.33 | 4.55
89 | AGCUCC | 0.982 | 0.991 | 1
90 | GGGAUG | 1.3 | 1.28 | 1.27
91 | UGCUGA | 2.04 | 1.98 | 1.99
92 | AGUGUA | 0.664 | 0.68 | 0.657
93 | CUGAUU | 6.33 | 5.69 | 5.82
94 | UUCUUU | 0.927 | 0.977 | 1
95 | AUUCGC | 1.47 | 1.43 | 1.46
96 | UGCUUU | 1.1 | 1.15 | 1.18
97 | UUGAUG | 7.94 | 6.95 | 6.96
